{"source": "the supplement of paper PMC10681739"}
{"target": "T1, ETS1 (UniProt P14921)", "T1 sequence": "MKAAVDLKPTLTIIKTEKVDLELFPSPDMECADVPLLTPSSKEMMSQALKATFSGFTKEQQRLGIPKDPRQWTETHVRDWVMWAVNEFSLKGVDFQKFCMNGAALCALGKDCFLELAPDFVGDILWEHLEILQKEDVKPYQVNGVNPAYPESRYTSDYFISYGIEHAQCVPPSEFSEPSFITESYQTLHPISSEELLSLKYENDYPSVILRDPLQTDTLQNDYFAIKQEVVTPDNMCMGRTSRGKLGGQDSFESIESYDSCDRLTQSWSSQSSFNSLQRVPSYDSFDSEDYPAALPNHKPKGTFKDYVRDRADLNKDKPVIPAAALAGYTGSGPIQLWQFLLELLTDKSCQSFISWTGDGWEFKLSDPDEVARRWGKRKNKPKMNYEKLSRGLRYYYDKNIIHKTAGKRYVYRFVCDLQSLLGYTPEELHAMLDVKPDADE", "experiment": "ETS1 binding intensity (PBM fluorescence) in presence of RUNX1, normalised to ETS1-only experiment (arbitrary fluorescence units); higher = stronger binding", "settings": "ETS1 concentration 1 nM; RUNX1 concentration 25 nM"}
{"sequence": "AAGTGAAGAGCTTCCGCCGGGAGACCGCGGCTGCAG", "ETS1 binding intensity": 686}
{"sequence": "GTTTCTCTGGCCAGGAAATTGAGGTTTCTGTTAGTC", "ETS1 binding intensity": 3260}
{"sequence": "CTGCTAGCGGAAGCAGCCAAGCCCACAGGCTCCAGG", "ETS1 binding intensity": 1140}
{"sequence": "TCCGGAAGTCGGAGGAACACCCCAGCCGCCGCAGCC", "ETS1 binding intensity": 2010}
{"sequence": "CTGCCCACCGGAAACGATGGCGCGAGGCCGCAGAGC", "ETS1 binding intensity": 7790}
{"sequence": "TACAACTTGCAACGGAAACCACTTCAGGTTCATTAC", "ETS1 binding intensity": 1280}
{"sequence": "ATCTTCAGGAAGCGGTATCAACCTGAAAACCACCAC", "ETS1 binding intensity": 870}
{"sequence": "ACCCACCCGGAAGTCCTCCTGGCCCACAAGCTCCGC", "ETS1 binding intensity": 2270}
{"sequence": "CCGCTGACATCCGCTTGGCCTGCGGCTTCTTTCTGT", "ETS1 binding intensity": 1030}
{"sequence": "GCACCCGGCACTACTTCCCGACCCGCATCCCCCGCC", "ETS1 binding intensity": 683}
{"sequence": "CTTTGCTGCCGCCTTCCTGTGCGGGGCCGTGGCGGC", "ETS1 binding intensity": 389}
{"sequence": "TACCTACAGGAAATGAGACACACCGCAGGCCGATCC", "ETS1 binding intensity": 7670}
{"sequence": "AGAACAGCAGGAAATAAATACCCACCTCAGGACTGC", "ETS1 binding intensity": 1050}
{"sequence": "ACAGGAAATGTTAGAGGTTGAGTTAGCGGTTATGAG", "ETS1 binding intensity": 3640}
{"sequence": "TCCCGAGAGCCGGAAGCAGCCGCAGGCCCCGCCACA", "ETS1 binding intensity": 4410}
{"sequence": "ACCAGAACAGGAAATGTTAGTGGTTGAGTTAACGGT", "ETS1 binding intensity": 5800}
{"sequence": "GCCCGGAAGCGCGACGCTGGAGCTGCGGGGTTACCA", "ETS1 binding intensity": 887}
{"sequence": "AGGAGAAGGAAGAGGATGTTGAGGTTGGGGGAAACC", "ETS1 binding intensity": 2530}
{"sequence": "GCACCGTACCCGGAACTGCTCCCTCCCGCAGGCGCA", "ETS1 binding intensity": 540}
{"sequence": "CCTTCCTTCCGGGGTCGGCCCCGCCCGCAAGCGCCG", "ETS1 binding intensity": 467}
{"sequence": "AACCTAGAAAAGGAAGCTGCGGTTTTTCAGGGTATG", "ETS1 binding intensity": 6430}
{"sequence": "GACAGGAAGCCCGCGGCAGCCTCCGTGGTTGCAGAT", "ETS1 binding intensity": 687}
{"sequence": "TGGAGTGAAGCGGCTTCCTTGCGGTTGTGTGCGTGT", "ETS1 binding intensity": 799}
{"sequence": "GTGTGCGTGAGAAGAGGAAGTGGTTAGGAAGACACA", "ETS1 binding intensity": 12200}
{"sequence": "CAGCGGAAGAAAGACCTGCCACCTCCACCACAAAGA", "ETS1 binding intensity": 471}
{"sequence": "GAAATGAGAGAACGGAAACCACAAGTCAAGGGGCTT", "ETS1 binding intensity": 2790}
{"sequence": "AGCCAACAGGAAGCTGCAGAGACTAAACCACAGCAA", "ETS1 binding intensity": 4930}
{"sequence": "TCATAAGGAAGTGGAGTGTAGTAACCACAGGCCCCG", "ETS1 binding intensity": 1100}
{"sequence": "CAGCTTTCCGGCCTGCAGCACAGGCAATGTGGTTTT", "ETS1 binding intensity": 554}
{"sequence": "TGACTTCCGGTCCGTAGTGGGGCCTGCGGTGGGAGT", "ETS1 binding intensity": 10700}
{"sequence": "CCAGCAAAGGAAGCTTGGTCAACCACAGCAGCCTGT", "ETS1 binding intensity": 463}
{"sequence": "GAAGAGAAAGGAAACGGCTCGCGGTTTCTGGGGTTC", "ETS1 binding intensity": 3150}
{"sequence": "GCGCCCCGCTTCCGGGGCCGCCCTAAACCGCGGCCG", "ETS1 binding intensity": 2870}
{"sequence": "TGGAGAGCACAGGAAGTGGCCCACAGCCCAGGCCAA", "ETS1 binding intensity": 6890}
{"sequence": "CAGTGCCAGCCGGAACTTGTGGTTCGGACCGTGGGT", "ETS1 binding intensity": 2100}
{"sequence": "GCCCCAGCCCCCGGATGTGGTGACAGAATCGATACT", "ETS1 binding intensity": 6050}
{"sequence": "AGCCCGCCGGAAACTAGCGTCACCGCGCCAAGGTTC", "ETS1 binding intensity": 1250}
{"sequence": "TGGCGGGAGAACTTCCCCCTGTGCGGTCGCGACGTG", "ETS1 binding intensity": 533}
{"sequence": "GGGGCTCCGCAGGAAGTAGGGCTCCCACAACTTTGC", "ETS1 binding intensity": 2310}
{"sequence": "CCTCACCCAGGAAGTGGCTGCGGCTGTCTCAGGGTT", "ETS1 binding intensity": 3340}
{"target": "RUNX1 (UniProt Q01196)", "sequence (Q01196 whole entry)": "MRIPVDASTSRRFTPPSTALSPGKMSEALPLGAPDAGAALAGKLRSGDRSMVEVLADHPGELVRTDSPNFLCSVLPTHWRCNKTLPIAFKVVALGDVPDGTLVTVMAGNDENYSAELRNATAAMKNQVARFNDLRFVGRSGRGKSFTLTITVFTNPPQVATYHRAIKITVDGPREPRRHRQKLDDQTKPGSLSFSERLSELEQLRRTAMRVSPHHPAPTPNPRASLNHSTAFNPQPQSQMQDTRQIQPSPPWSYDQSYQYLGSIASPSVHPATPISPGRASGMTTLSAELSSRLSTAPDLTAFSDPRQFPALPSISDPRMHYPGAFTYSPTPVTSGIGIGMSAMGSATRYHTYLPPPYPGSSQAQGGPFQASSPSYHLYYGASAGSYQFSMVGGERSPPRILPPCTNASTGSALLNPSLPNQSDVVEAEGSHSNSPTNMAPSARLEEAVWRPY", "experiment": "RUNX1 binding intensity (PBM fluorescence) in presence of ETS1, normalised to RUNX1-only experiment (arbitrary fluorescence units); higher = stronger binding", "settings": "RUNX1 concentration 2 nM; ETS1 concentration 25 nM", "method": "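Cooperative gcPBM on 36-bp genomic probes with neighbouring ETS1 and RUNX1 sites. Recombinant human RUNX1 (2 nM) was incubated alone or with ETS1 (25 nM) and detected with anti-RUNX1 antibody plus Alexa488 secondary. Values are medians over 4 replicate spots; the RUNX1+ETS1 data were normalised to the RUNX1-only data. The probes sit in constant array flanks that are not printed.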"}
{"sequence": "AAGTGAAGAGCTTCCGCCGGGAGACCGCGGCTGCAG", "RUNX1 binding intensity": 1250}
{"sequence": "GTTTCTCTGGCCAGGAAATTGAGGTTTCTGTTAGTC", "RUNX1 binding intensity": 1660}
{"sequence": "CTGCTAGCGGAAGCAGCCAAGCCCACAGGCTCCAGG", "RUNX1 binding intensity": 1040}
{"sequence": "TCCGGAAGTCGGAGGAACACCCCAGCCGCCGCAGCC", "RUNX1 binding intensity": 988}
{"sequence": "CTGCCCACCGGAAACGATGGCGCGAGGCCGCAGAGC", "RUNX1 binding intensity": 1660}
{"sequence": "TACAACTTGCAACGGAAACCACTTCAGGTTCATTAC", "RUNX1 binding intensity": 866}
{"sequence": "ATCTTCAGGAAGCGGTATCAACCTGAAAACCACCAC", "RUNX1 binding intensity": 1250}
{"sequence": "ACCCACCCGGAAGTCCTCCTGGCCCACAAGCTCCGC", "RUNX1 binding intensity": 1630}
{"sequence": "CCGCTGACATCCGCTTGGCCTGCGGCTTCTTTCTGT", "RUNX1 binding intensity": 2740}
{"sequence": "GCACCCGGCACTACTTCCCGACCCGCATCCCCCGCC", "RUNX1 binding intensity": 1320}
{"sequence": "CTTTGCTGCCGCCTTCCTGTGCGGGGCCGTGGCGGC", "RUNX1 binding intensity": 1020}
{"sequence": "TACCTACAGGAAATGAGACACACCGCAGGCCGATCC", "RUNX1 binding intensity": 1770}
{"sequence": "AGAACAGCAGGAAATAAATACCCACCTCAGGACTGC", "RUNX1 binding intensity": 887}
{"sequence": "ACAGGAAATGTTAGAGGTTGAGTTAGCGGTTATGAG", "RUNX1 binding intensity": 914}
{"sequence": "TCCCGAGAGCCGGAAGCAGCCGCAGGCCCCGCCACA", "RUNX1 binding intensity": 1330}
{"sequence": "ACCAGAACAGGAAATGTTAGTGGTTGAGTTAACGGT", "RUNX1 binding intensity": 1260}
{"sequence": "GCCCGGAAGCGCGACGCTGGAGCTGCGGGGTTACCA", "RUNX1 binding intensity": 882}
{"sequence": "AGGAGAAGGAAGAGGATGTTGAGGTTGGGGGAAACC", "RUNX1 binding intensity": 882}
{"sequence": "GCACCGTACCCGGAACTGCTCCCTCCCGCAGGCGCA", "RUNX1 binding intensity": 950}
{"sequence": "CCTTCCTTCCGGGGTCGGCCCCGCCCGCAAGCGCCG", "RUNX1 binding intensity": 3960}
{"sequence": "AACCTAGAAAAGGAAGCTGCGGTTTTTCAGGGTATG", "RUNX1 binding intensity": 12300}
{"sequence": "GACAGGAAGCCCGCGGCAGCCTCCGTGGTTGCAGAT", "RUNX1 binding intensity": 1090}
{"sequence": "TGGAGTGAAGCGGCTTCCTTGCGGTTGTGTGCGTGT", "RUNX1 binding intensity": 2630}
{"sequence": "GTGTGCGTGAGAAGAGGAAGTGGTTAGGAAGACACA", "RUNX1 binding intensity": 1900}
{"sequence": "CAGCGGAAGAAAGACCTGCCACCTCCACCACAAAGA", "RUNX1 binding intensity": 925}
{"sequence": "GAAATGAGAGAACGGAAACCACAAGTCAAGGGGCTT", "RUNX1 binding intensity": 4480}
{"sequence": "AGCCAACAGGAAGCTGCAGAGACTAAACCACAGCAA", "RUNX1 binding intensity": 1390}
{"sequence": "TCATAAGGAAGTGGAGTGTAGTAACCACAGGCCCCG", "RUNX1 binding intensity": 1340}
{"sequence": "CAGCTTTCCGGCCTGCAGCACAGGCAATGTGGTTTT", "RUNX1 binding intensity": 2150}
{"sequence": "TGACTTCCGGTCCGTAGTGGGGCCTGCGGTGGGAGT", "RUNX1 binding intensity": 3180}
{"sequence": "CCAGCAAAGGAAGCTTGGTCAACCACAGCAGCCTGT", "RUNX1 binding intensity": 891}
{"sequence": "GAAGAGAAAGGAAACGGCTCGCGGTTTCTGGGGTTC", "RUNX1 binding intensity": 1280}
{"sequence": "GCGCCCCGCTTCCGGGGCCGCCCTAAACCGCGGCCG", "RUNX1 binding intensity": 3790}
{"sequence": "TGGAGAGCACAGGAAGTGGCCCACAGCCCAGGCCAA", "RUNX1 binding intensity": 1280}
{"sequence": "CAGTGCCAGCCGGAACTTGTGGTTCGGACCGTGGGT", "RUNX1 binding intensity": 1420}
{"sequence": "GCCCCAGCCCCCGGATGTGGTGACAGAATCGATACT", "RUNX1 binding intensity": 4060}
{"sequence": "AGCCCGCCGGAAACTAGCGTCACCGCGCCAAGGTTC", "RUNX1 binding intensity": 1160}
{"sequence": "TGGCGGGAGAACTTCCCCCTGTGCGGTCGCGACGTG", "RUNX1 binding intensity": 943}
{"sequence": "GGGGCTCCGCAGGAAGTAGGGCTCCCACAACTTTGC", "RUNX1 binding intensity": 1040}
{"sequence": "CCTCACCCAGGAAGTGGCTGCGGCTGTCTCAGGGTT", "RUNX1 binding intensity": 1440}
